Test results as given in PubChem BioAssay.
The source made the active and inactive calls.

Experiments:
[1] = target: Albumin (Bos taurus) (UniProt P02769); assay: compounds binding labelled BSA control protein – biochemical, small-molecule microarray, Alexa647 label, 635/667 nm fluorescence, artefact control for SMM control protein annotation, profiling panel (AID 1118); conditions: BSA-A647 binding, fluorescence 635 nm, higher = more signal;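 also: score merges 667 nm emission intensity and signal-to-noise per printed compound spot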
Sequence of Albumin (Bos taurus) (P02769 whole entry, looked up): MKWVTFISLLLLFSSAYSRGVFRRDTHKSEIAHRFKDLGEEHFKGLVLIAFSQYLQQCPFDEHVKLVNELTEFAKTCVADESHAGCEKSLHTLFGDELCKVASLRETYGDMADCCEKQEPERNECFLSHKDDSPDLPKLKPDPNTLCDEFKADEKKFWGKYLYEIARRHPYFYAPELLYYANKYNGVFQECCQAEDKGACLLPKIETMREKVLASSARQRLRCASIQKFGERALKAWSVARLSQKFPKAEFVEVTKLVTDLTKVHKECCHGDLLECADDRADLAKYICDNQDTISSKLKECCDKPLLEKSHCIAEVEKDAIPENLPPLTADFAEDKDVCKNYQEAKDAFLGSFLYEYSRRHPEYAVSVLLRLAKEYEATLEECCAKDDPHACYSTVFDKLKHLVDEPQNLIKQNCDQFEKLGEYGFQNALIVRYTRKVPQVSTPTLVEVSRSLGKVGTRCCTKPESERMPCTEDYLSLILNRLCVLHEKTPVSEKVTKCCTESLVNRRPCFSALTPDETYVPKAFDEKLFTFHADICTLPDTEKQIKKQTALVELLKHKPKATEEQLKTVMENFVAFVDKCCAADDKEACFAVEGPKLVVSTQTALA

[2] = probe aXIP binding to arrayed compounds – biochemical, NeuroSMM set, 635/667 nm fluorescence, primary screen (AID 1119); conditions: small-molecule microarray, higher = more signal, called active from +8 up or from −8 down;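 also: probe is the protein aXip251-270 applied at 1 µg/mL to compound-printed slides; binding of probe to printed compounds measured as 667 nm fluorescence plus signal to noise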
[3] = probe aNOTCH3 binding on compound microarray – biochemical, small-molecule microarray, 635/667 nm fluorescence, primary screen (AID 1120); conditions: higher = more signal;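 also: probe is a biotin-tagged antibody raised against NOTCH3 rather than NOTCH3 protein; score merges spot fluorescence near 667 nm with spot signal to noise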
[4] = probe aNOTCH2 binding on compound microarray – biochemical, small-molecule microarray, 635/667 nm fluorescence, primary screen (AID 1121); conditions: higher = more signal;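 also: score merges feature fluorescence read at 667 nm with its signal to noise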
[5] = target: Carbonic anhydrase 2 (Homo sapiens) (UniProt P00918); assay: compounds binding carbonic anhydrase 2 – biochemical, small-molecule microarray, Alexa647-labelled CAII, profiling panel (AID 1122); conditions: CAII-A647 binding fluorescence, higher = more signal
[6] = COS7 lysate on small-molecule microarray, probe aHis, 635 nm (AID 1123); conditions: COS7 cell lysate, fluorescence, higher = more signal;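 also: z-score combines 667nm fluorescence intensity with signal-to-noise per printed compound spot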
[7] = probe aLAP1 signal on lysate-treated microarray – cell lysate, small-molecule microarray, COS7 lysate, primary screen (AID 1124); conditions: probe aLAP1, fluorescence, higher = more signal;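 also: lysate comes from COS7 cells expressing LAP1 and is applied at 0.3 µg/mL; score merges spot fluorescence near 667 nm with signal-to-noise over triplicate slides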
[8] = tested on: Sam68 (KHDRBS1); assay: compounds binding KHDRBS1 protein – biochemical, small-molecule microarray, 635 nm fluorescence, primary screen (AID 1125); conditions: higher = more signal;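 also: score merges 667 nm channel intensity with signal to noise over triplicate slides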
[9] = tested on: Chordin-like protein 2 (CHRDL2); assay: compounds binding chordin-like 2 – biochemical, small-molecule microarray, 635 nm fluorescence, primary screen (AID 1126); conditions: fluorescence 635 nm, higher = more signal;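 also: printed compound slides probed with Chrdl2 protein at 4 µg/mL for 1 h at 4 C; score merges 667 nm emission intensity with signal to noise over three replicate slides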
[10] = target: Concanavalin-A (Canavalia ensiformis) (UniProt P02866); assay: compounds binding concanavalin A lectin – biochemical, small-molecule microarray, Alexa647 label, 635 nm, artefact control for SMM control protein annotation, primary screen (AID 1127); conditions: ConA-A647 binding fluorescence, higher = more signal;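 also: z combines 667 nm emission intensity with signal-to-noise across three replicate slides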
Sequence of Concanavalin-A (Canavalia ensiformis) (P02866 whole entry, looked up): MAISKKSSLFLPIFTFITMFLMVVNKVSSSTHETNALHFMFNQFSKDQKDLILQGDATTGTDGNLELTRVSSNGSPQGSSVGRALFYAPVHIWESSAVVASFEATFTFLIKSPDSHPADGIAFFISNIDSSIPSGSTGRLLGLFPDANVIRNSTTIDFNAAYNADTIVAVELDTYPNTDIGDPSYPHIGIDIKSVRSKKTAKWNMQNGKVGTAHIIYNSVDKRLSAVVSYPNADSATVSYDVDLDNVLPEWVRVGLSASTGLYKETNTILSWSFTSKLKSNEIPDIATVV

[11] = compounds binding Alexa647 anti-His antibody – biochemical, small-molecule microarray, 635 nm fluorescence, artefact control for SMM control protein annotation, primary screen (AID 1128); conditions: higher = more signal;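 also: score merges feature fluorescence with signal-to-noise for each printed compound spot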
[12] = tested on: Human papillomavirus type 1a E7 protein (residues 1-88); assay: HPV1a E7 small-molecule binders, primary screen, biochemical, small-molecule microarray, residues 1-88, 635 nm (AID 1129); conditions: small-molecule microarray binding, fluorescence 635 nm; higher = more signal
[13] = target: Focal adhesion kinase 1 (Homo sapiens) (UniProt Q05397); assay: PTK2 protein binding on printed compound slides – biochemical, small-molecule microarray, 635/667 nm fluorescence, BSA, DTT, primary screen (AID 1130); conditions: 635 nm fluorescence, higher = more signal;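 also: composite of spot emission at 667 nm and signal to noise over triplicate slides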
Sequence of Focal adhesion kinase 1 (Homo sapiens) (Q05397 whole entry, looked up): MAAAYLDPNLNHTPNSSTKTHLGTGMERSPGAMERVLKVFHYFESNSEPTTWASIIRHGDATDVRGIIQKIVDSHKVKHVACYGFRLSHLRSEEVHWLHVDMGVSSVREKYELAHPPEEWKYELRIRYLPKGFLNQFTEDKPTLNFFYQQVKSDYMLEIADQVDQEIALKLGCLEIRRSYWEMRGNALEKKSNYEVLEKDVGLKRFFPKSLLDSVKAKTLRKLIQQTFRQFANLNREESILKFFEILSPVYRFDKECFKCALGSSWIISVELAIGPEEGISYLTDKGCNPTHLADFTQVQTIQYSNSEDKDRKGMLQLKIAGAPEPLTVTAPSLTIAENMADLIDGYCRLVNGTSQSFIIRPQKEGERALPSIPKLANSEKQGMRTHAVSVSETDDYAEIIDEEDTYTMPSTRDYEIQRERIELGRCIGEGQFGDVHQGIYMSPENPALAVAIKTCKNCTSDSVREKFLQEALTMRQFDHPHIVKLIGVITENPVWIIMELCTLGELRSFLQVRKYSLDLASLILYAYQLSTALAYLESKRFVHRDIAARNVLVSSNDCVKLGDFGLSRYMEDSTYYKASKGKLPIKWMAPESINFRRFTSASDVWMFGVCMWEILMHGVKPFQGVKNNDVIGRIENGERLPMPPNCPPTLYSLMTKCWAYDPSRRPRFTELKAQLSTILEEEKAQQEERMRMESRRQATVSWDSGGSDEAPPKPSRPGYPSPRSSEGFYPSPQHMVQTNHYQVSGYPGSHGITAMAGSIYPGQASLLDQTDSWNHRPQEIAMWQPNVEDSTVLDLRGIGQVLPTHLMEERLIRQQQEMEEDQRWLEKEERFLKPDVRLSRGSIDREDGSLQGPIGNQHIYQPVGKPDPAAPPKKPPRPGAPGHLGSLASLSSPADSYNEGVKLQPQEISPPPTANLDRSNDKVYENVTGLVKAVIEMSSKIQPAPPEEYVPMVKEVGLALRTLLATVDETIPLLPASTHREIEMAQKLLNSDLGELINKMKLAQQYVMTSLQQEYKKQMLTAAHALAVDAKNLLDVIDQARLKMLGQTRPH

[14] = tested on: Fibrinogen (Alexa647-labelled); assay: Alexa647-fibrinogen binding to printed small molecules – biochemical, small-molecule microarray, 635/667 nm fluorescence, artefact control for SMM control-protein annotation, profiling panel (AID 1131); conditions: fibrinogen-A647 binding fluorescence, higher = more signal;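 also: z-score merges 667 nm fluorescence with per-spot signal-to-noise over triplicate slides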
[15] = target: Follistatin (Homo sapiens) (UniProt P19883); assay: FST protein binding to printed compounds – biochemical, small-molecule microarray, 635/667 nm fluorescence, primary screen (AID 1132); conditions: 635 nm fluorescence, higher = more signal
Sequence of Follistatin (Homo sapiens) (P19883 whole entry, looked up): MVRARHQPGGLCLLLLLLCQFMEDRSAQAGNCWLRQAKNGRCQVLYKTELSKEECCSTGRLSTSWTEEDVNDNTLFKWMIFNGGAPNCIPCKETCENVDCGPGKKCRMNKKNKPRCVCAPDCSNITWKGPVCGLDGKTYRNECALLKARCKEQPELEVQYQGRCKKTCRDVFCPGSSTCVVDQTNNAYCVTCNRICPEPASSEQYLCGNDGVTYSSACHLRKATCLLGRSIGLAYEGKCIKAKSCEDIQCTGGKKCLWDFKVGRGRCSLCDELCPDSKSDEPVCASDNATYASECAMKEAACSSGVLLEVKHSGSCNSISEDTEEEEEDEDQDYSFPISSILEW

[16] = target: Fibroblast growth factor 2 (Homo sapiens) (UniProt P09038); assay: basic fibroblast growth factor binding to printed compounds – biochemical, small-molecule microarray, 635/667 nm fluorescence, primary screen (AID 1133); conditions: FGF2, fluorescence 635/667, higher = more signal
Sequence of Fibroblast growth factor 2 (Homo sapiens) (P09038 whole entry, looked up): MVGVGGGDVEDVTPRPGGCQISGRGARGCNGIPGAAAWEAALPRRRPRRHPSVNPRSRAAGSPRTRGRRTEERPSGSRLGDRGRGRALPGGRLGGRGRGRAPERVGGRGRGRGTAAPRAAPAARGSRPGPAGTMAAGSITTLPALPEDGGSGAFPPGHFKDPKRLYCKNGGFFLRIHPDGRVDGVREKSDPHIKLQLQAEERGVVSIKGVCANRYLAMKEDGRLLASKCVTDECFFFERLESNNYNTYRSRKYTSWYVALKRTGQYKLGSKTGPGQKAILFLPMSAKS

[17] = JC-1 mitochondrial potential readout, lung cancer cells – cell-based, A549, JC-1 fluorescence, basal, 24 h, 100 nL, profiling panel (AID 1138); conditions: higher = more signal;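 also: A549 lung adenocarcinoma cells under basal conditions with no added stimulus; test concentration not given here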
[18] = tested on: Lefty1; assay: Lefty1 protein binding to printed compounds – biochemical, small-molecule microarray, 635/667 nm fluorescence, primary screen (AID 1139); conditions: fluorescence 635/667, higher = more signal
[19] = tested on: wheat germ agglutinin (Triticum aestivum), Alexa647-labelled; assay: Alexa647-WGA lectin binding to printed small molecules – biochemical, small-molecule microarray, 635/667 nm fluorescence, artefact control for SMM control-protein annotation, profiling panel (AID 1140); conditions: WGA-A647 binding, 635 nm fluorescence, higher = more signal;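 also: score merges 667 nm feature emission with signal to noise over triplicate slides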
[20] = target: Luciferin 4-monooxygenase (Photinus pyralis) (UniProt P08659); assay: inhibition of purified Photinus pyralis luciferase – biochemical, luminescence, purified enzyme, 2006 set, primary screen (AID 1141); conditions: purified firefly luciferase, SteadyGlo luminescence, 30 min; higher = more signal, called active from +8 up or from −8 down;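 also: cell-free assay with purified firefly luciferase at 100 ng per well in PBS; test concentration not given here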
Sequence of Luciferin 4-monooxygenase (Photinus pyralis) (P08659 whole entry, looked up): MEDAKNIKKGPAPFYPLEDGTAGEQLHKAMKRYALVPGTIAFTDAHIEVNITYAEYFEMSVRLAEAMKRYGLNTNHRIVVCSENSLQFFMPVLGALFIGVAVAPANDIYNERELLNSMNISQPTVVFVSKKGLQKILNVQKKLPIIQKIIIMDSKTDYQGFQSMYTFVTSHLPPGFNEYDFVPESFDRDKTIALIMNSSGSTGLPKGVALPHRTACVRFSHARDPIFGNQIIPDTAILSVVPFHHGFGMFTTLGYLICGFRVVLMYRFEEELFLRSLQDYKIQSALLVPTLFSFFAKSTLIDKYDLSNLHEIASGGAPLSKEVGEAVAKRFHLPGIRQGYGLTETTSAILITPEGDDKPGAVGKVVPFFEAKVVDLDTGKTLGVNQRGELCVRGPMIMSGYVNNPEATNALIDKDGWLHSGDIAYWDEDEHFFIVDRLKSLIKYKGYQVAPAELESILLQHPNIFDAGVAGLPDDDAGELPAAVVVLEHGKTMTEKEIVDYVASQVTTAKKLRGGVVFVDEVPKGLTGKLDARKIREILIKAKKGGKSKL

SMILES	composite z-score [1]	composite Z-score [2]	composite z-score [3]	composite z-score [4]	composite z-score [5]	composite z-score [6]	composite z-score [7]	composite z-score [8]	composite z-score [9]	composite z-score [10]	composite z-score [11]	composite z-score [12]	composite z-score [13]	composite z-score [14]	composite z-score [15]	composite z-score [16]	z-score [17]	composite z-score [18]	composite z-score [19]	z-score [20]
CC(C)NC(=O)[C@@]1(Cc2ccccc2I)c2ccccc2C(=O)N(Cc2ccccc2Cl)[C@H]1c1ccc(CO)cc1	0.0517	0.786 (inactive)	-0.0573	-0.0741	0.506	1.73	-0.0064	1.29	0.432	1.1	2.99	1.2	0.252	0.443	1.19	0.566	1.46	0.443	0.858	-0.577 (inactive)
COCCCNC(=O)[C@@]1(Cc2ccccc2CN=[N+]=[N-])N=C(c2ccc(OCCCO)cc2)O[C@H]1c1ccccc1CN=[N+]=[N-]	1.02	0.585 (inactive)	0.459	-0.0438	0.594	2.58	0.574	1.29	-1.13	0.972	2.03	1.19	0.125	0.922	0.63	-0.263	-0.556	0.0147	0.28	-2.66 (inactive)
O=C1O[C@@H](c2ccccc2)[C@@H](c2ccccc2)N2[C@@H](c3ccc(OCCO)cc3)[C@]3(C(=O)Nc4ccc(C#CC5=CCCCC5)cc43)[C@@H](C(=O)N3CCCCCCC3)[C@H]12	0.425	4.13 (inactive)	1.87	0.988	0.776	3.59	1.6	1.28	1.42	1.13	1.41	1.23	1.55	0.772	1.39	1.09	-1.02	1.55	1.46	-1.13 (inactive)
COC(=O)[C@@]1(Cc2ccc(OC)cc2)[C@H]2c3cc(C(=O)N(C)C)n(Cc4ccc(C(F)(F)F)nc4)c3C[C@H]2CN1C(=O)c1ccccc1	0.92	3.72 (inactive)	0.17	0.183	0.752	2.11	0.017	-0.354	0.181	-0.0962	0.598	0.846	1.2	0.843	-0.0313	-0.49	0.549	-0.501	0.833	0.678 (inactive)
COc1ccc([Si](C)(C)[C@@H]2[C@@H](CC(=O)N3CCC[C@H]3CO)O[C@]3(C(=O)N(Cc4cccc(I)c4)c4ccccc43)[C@H]2C)cc1	-0.392	0.119 (inactive)	0.175	-0.0956	0.644	0.066	0.0817	1.31	1.45	0.938	2.04	0.781	-0.204	0.591	1.39	1.76	-0.77	1.64	0.481	-0.368 (inactive)
COC(=O)[C@]1(Cc2ccccc2)N=C(c2ccc(OCCCO)cc2)O[C@@H]1c1ccccc1N=[N+]=[N-]	0.165	-0.181 (inactive)	-0.0391	-0.122	0.279	1.59	0.209	0.3	0.315	0.666	1.15	1.2	0.442	0.863	1.36	1.29	-1.24	0.83	0.464	-4.8 (inactive)
O=C1NC(=O)C2C1C=CC(C(O)C=Cc1ccc([N+](=O)[O-])cc1)N2Nc1ccc(Cl)cc1Cl (stereo not given)	0.89	0.541 (inactive)	0.405	0.39	0.76	2.07	1.01	0.756	0.397	0.76	1.72	1.11	0.0716	0.646	1.04	-0.18	0.408	-0.443	0.957	-3.39 (inactive)
Cc1ccc(C2C3C(=O)CC4C(=O)N(c5ccccc5)C(=O)C4C3CN2S(=O)(=O)c2ccc(C)cc2)cc1 (stereo not given)	0.684	-0.0384 (inactive)	0.469	0.603	0.539	2.17	0.362	1.17	-0.479	0.671	1.16	1.24	-0.177	0.403	0.24	0.294	-0.112	0.0507	0.912	0.732 (inactive)
[N-]=[N+]=Nc1ccccc1C[C@@]1(C(=O)N2CCCCC2)N=C(c2ccc(OCCCO)cc2)O[C@@H]1c1ccccc1N=[N+]=[N-]	0.998	0.203 (inactive)	0.384	0.0564	0.299	1.33	0.158	1.32	-0.501	1.12	2.17	1.19	0.362	0.98	1.29	0.592	-1.21	-0.271	1.3	-2.39 (inactive)
O=C1OCCC=C[C@H]2OC34C=CCN(CCN5CCOCC5)C(=O)[C@H]3N(CCCCCO)C(=O)[C@@H]4C12 (stereo not given in full)	0.953	-0.88 (inactive)	-0.152	-0.203	0.848	2.4	1.48	0.913	0.355	0.935	-0.166	0.56	0.398	0.709	-0.211	-0.363	0.791	-0.301	0.615	-0.956 (inactive)
CC(c1ccccc1)C(O)C1C=CC2C(=O)N(c3ccccc3)C(=O)C2N1Nc1ccccc1 (stereo not given)	1.01	0.304 (inactive)	0.298	-0.112	0.493	3.12	0.426	1.34	-0.298	1.11	0.546	1.28	0.476	1.03	1.03	-0.124	-1.27	0.858	1.02	-0.674 (inactive)
